For assay [1], the target named is Tyrosine-protein kinase SYK (Homo sapiens) (UniProt P43405). To be noted: at 10 µM.
The target in assay [2] is T1, Mitogen-activated protein kinase kinase kinase 7 (Homo sapiens) (UniProt O43318).
T1 sequence (whole entry): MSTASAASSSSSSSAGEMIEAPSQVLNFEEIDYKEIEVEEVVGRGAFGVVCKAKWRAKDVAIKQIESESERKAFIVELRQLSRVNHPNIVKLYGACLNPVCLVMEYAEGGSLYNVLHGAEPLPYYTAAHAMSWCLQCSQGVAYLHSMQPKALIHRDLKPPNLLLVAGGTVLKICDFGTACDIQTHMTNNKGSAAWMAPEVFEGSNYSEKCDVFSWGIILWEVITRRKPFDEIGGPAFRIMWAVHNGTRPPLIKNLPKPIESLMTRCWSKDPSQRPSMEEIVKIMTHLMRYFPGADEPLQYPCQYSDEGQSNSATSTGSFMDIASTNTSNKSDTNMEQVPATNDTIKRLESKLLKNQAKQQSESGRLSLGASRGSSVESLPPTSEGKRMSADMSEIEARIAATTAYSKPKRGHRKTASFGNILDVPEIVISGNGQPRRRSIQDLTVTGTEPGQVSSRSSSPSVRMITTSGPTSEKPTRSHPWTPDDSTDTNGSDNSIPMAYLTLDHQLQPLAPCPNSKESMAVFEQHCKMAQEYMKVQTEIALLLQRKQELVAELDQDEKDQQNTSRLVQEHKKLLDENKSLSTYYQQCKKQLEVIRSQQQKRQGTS
To be noted: at 1 µM.

For assay [3], the target named is T1, Mitogen-activated protein kinase kinase kinase 7 (Homo sapiens). The settings on record: at 10 µM.
The target in assay [4] is T2, Serine/threonine-protein kinase TAO1 (Homo sapiens) (UniProt Q7L7X3).
T2 sequence (whole entry): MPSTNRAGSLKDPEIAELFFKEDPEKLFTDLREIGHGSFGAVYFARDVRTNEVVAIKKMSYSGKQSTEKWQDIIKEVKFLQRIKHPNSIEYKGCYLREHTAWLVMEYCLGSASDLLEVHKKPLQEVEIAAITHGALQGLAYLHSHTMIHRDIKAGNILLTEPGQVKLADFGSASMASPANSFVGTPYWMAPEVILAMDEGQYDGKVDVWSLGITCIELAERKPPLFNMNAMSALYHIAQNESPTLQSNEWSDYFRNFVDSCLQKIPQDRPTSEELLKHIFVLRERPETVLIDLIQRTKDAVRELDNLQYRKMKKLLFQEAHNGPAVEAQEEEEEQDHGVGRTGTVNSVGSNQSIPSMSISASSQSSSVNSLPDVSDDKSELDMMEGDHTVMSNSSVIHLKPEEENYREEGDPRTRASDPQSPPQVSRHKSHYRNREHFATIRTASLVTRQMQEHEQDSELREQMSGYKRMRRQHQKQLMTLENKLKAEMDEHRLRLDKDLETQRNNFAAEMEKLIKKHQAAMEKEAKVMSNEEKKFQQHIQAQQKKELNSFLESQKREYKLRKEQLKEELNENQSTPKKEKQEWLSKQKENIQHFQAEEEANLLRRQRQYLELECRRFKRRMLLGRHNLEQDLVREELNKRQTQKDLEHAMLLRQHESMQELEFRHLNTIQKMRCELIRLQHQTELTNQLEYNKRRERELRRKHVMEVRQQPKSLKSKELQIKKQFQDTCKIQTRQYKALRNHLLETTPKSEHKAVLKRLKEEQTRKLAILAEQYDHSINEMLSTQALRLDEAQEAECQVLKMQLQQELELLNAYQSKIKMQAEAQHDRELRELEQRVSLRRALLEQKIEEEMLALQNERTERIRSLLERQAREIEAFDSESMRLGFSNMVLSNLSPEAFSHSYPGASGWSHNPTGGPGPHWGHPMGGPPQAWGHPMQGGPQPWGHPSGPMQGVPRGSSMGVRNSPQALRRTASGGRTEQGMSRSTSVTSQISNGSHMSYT
The settings on record: at 1 µM.

In assay [5] the target is T2, Serine/threonine-protein kinase TAO1 (Homo sapiens). To be noted: at 10 µM.
The target of assay [6] is T3, Serine/threonine-protein kinase TAO2 (Homo sapiens) (UniProt Q9UL54).
T3 sequence (whole entry): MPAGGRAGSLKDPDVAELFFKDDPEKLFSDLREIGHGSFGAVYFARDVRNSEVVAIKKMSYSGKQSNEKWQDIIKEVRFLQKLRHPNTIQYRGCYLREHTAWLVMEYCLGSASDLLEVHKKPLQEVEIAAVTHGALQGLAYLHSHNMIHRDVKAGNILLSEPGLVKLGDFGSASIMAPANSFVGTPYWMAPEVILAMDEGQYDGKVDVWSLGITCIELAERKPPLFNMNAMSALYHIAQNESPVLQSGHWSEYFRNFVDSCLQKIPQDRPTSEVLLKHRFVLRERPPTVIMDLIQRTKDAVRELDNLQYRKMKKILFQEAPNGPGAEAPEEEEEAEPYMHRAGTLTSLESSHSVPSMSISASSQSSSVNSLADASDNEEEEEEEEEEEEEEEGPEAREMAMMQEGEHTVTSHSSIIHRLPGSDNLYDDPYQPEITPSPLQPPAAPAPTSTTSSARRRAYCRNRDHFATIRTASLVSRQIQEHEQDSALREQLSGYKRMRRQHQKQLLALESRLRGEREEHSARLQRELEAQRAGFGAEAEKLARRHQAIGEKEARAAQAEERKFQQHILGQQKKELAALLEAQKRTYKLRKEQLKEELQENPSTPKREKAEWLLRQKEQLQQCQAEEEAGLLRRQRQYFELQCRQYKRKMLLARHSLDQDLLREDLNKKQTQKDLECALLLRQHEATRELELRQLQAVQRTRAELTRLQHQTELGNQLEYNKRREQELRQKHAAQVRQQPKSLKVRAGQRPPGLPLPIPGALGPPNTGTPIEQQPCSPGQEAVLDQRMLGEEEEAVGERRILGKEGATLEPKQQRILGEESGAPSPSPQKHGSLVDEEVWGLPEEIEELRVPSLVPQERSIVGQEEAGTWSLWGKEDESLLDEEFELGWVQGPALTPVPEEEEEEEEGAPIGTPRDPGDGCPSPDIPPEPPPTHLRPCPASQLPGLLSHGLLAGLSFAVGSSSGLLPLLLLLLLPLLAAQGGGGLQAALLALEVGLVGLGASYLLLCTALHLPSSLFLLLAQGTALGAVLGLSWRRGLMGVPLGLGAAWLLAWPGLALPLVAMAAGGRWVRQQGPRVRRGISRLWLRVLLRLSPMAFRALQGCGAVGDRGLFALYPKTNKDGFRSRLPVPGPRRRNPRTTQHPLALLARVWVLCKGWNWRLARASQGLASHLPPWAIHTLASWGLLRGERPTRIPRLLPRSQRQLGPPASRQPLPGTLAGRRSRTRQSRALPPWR
To be noted: at 1 µM.

For assay [7], the target named is T3, Serine/threonine-protein kinase TAO2 (Homo sapiens). The settings on record: at 10 µM.
The target of assay [8] is T4, Serine/threonine-protein kinase TAO3 (Homo sapiens) (UniProt Q9H2K8).
T4 sequence (whole entry): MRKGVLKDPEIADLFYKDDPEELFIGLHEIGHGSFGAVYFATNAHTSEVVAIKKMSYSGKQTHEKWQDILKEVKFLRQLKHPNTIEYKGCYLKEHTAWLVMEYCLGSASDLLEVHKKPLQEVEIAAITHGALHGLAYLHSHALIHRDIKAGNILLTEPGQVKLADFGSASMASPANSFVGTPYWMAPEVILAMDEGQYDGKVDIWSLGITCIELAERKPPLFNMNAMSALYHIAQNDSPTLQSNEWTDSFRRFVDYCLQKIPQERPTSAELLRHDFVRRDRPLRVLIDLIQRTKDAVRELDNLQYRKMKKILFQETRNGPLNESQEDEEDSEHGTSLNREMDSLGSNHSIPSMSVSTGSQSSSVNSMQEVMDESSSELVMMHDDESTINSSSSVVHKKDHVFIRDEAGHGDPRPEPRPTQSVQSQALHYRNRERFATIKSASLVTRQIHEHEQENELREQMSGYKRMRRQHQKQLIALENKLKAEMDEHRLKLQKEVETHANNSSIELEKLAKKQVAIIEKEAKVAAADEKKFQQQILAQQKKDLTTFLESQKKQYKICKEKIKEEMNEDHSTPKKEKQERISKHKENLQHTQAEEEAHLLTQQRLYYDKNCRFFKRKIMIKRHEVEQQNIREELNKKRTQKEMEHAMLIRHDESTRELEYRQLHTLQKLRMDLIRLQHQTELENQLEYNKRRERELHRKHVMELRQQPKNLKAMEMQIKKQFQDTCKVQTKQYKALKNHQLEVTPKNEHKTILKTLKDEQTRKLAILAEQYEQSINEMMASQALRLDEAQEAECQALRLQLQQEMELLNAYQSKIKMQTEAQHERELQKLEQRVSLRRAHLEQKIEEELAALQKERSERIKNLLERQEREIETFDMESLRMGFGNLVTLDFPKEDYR
To be noted: at 1 µM.

For assay [9], the target named is T4, Serine/threonine-protein kinase TAO3 (Homo sapiens). To be noted: at 10 µM.
Assay [10] has as its target T5, Serine/threonine-protein kinase TBK1 (Homo sapiens) (UniProt Q9UHD2).
T5 sequence (whole entry): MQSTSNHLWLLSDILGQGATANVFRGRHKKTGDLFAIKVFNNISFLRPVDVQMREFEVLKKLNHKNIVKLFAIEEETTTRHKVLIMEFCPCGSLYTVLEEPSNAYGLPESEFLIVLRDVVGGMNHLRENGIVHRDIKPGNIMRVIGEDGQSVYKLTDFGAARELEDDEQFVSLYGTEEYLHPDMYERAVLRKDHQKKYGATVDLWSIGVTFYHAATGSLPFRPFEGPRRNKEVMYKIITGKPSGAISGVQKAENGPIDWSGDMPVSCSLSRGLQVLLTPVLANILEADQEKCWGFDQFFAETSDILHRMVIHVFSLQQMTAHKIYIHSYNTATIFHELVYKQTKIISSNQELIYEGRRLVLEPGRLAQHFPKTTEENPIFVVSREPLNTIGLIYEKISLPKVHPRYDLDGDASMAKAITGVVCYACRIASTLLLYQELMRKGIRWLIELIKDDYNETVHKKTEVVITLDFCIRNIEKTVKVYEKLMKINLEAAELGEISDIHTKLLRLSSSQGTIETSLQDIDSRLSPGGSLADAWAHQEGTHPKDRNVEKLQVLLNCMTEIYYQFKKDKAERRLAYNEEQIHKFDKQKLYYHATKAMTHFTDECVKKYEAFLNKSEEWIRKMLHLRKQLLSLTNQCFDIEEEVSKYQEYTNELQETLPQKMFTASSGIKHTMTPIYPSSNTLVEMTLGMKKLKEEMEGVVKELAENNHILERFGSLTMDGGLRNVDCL
The settings on record: at 1 µM.

The structures appear in SMILES notation.

Consider `Nc1ccc2ncnc(NCCc3ccc(Oc4ccccc4)cc3)c2c1`, for which the residual activity in [1] turned out to be 78%; in assay [2], 92%; in [3], 72%; in assay [4], 103%; in assay [5], 88%; in assay [6] it was 90%. The residual activity in assay [7] came to 91%; in [8], 110%; in [9], 92%; in assay [10], 94%.
